Laboratory results as given in PubChem BioAssay AID624168 (Sanford-Burnham Center for Chemical Genomics, 2012).
The campaign covered roughly 360,000 compounds. About 800 (0.22%) were called active.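 Rule for the calls: active = activation of at least 8% versus controls, or a plate z-score of at least 8; inactive = the rest.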 Only a selection was taken, and actives are over-represented in it overall.

Assay: activators of alpha-DG glycosylation, primary screen, uHTS, Pro5-aDG cells, AlphaScreen (AID 624168);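 note: Pro5 are CHO cells carrying HIG-tagged alpha-DG that lacks glycosylation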
Conditions: alpha-DG glycosylation AlphaScreen (IIH6), at 10 µM, active compounds read high; 0% Pro5, 100% B10-LARGE cell signal unless noted

SMILES | activation
Cc1nc2ccccn2c1P(=S)(N1CCCCC1)N1CCCCC1 | -0.2% [setting not given] (inactive)
COc1cc(C(=O)N2Cc3ccc(Br)cc3-n3nncc3C2)cc(OC)c1OC | -0.2% (inactive)
CNCC(O)c1cc(F)c(OCc2ccccc2)c(OCc2ccccc2)c1F (stereo not given) | 7.7% (active)
COC(=O)C1=C(c2ccc(F)cc2OCc2ccccc2)C[C@@H]2CC[C@H]1N2C(=O)NCc1ccc(Cl)cc1 | 0.6% (inactive)
Cc1ccc(C2CN(C)CC2C(=O)c2ccc(F)cc2)cc1 (stereo not given) | 0% [setting not given] (inactive)
